From PubChem
An excerpt weighted towards active compounds, which were near 5.7% of everything screened.
ATXN2 expr inh – Primary qHTS for Inhibitors of ATXN expression; HEK-293 ATXN2-luciferase reporter, luminescence, 24 h; Potency, µM (doses to about 57 µM), for the others: at the highest dose activity change, negative = inhibition, usual class: inhibitors; 360,000 compounds, 0.72% hits; AID 1745845, 2022; also: potency is read from the fitted curve at half-maximal effect; % is scaled to controls: 0 for no effect and ±100 for the full control effect; nearly all actives have a fitted effect of over 55% in size
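qHTS (up to 57 uM final) was run with 24 h compound exposure of reporter cells at 37 °C. Each well was multiplexed: SteadyGlo luminescence measured ATXN2-luciferase expression after a fluorogenic Gly-Phe-AFC viability readout (25 uM final).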
HepG2 tox-1 – qHTS for Inhibitors of TGF-b: Cytotox Counterscreen | Potency, µM (doses to about 46.1 µM), without a hit: at the highest dose activity change, negative = cytotoxicity, most hits filed as cytotoxic | HepG2 CAGA-GFP viability, ATP luminescence, 18 h | 410,000 compounds, 0.76% hits; also: potency is read from the fitted curve at half-maximal effect
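CellTiter-Glo luminescence gave cytotoxicity after 18 hours at 37 degrees C. The cells were HepG2 CAGA-GFP in 1% FBS DMEM, stimulated with 500 pg/mL TGF-beta after compound addition. %Activity was normalised to no-cell wells (complete cell-killing) and DMSO (no toxicity), and curves were fitted and classified.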
IL1B secr inh – qHTS for Inhibitors of Inflammasome Signaling: IL-1-beta AlphaLISA Primary Screen; THP-1 LPS/ATP IL-1B secretion, AlphaLISA, 16 h; stronger effect = lower value; 360,000 compounds, 4.7% hits; AID 743279, 2014; activity change, % at 57.5 µM; in the data active = activity change below about -50%; inconclusive = mostly about -30% to -49%; also: % is scaled to controls: 0 for no effect and ±100 for the full control effect
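Secreted IL-1B measured by AlphaLISA bead assay after 16 h compound exposure of THP-1 cells; compounds (final up to 57.5 uM) added 1 h before LPS (250 ng/mL) and ATP (1.25 mM) stimulation; lower signal means less secretion.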
TGFb inhibitor – qHTS for Inhibitors of TGF-b | HepG2 CAGA-GFP TGF-b/SMAD3 reporter, GFP fluorescence, 18 h; TGF-beta stimulated, 500 pg/mL final | Potency, µM (series often up to 46.1 µM), for the others: at the top dose activity, negative = inhibition, actives largely listed as inhibitors | 410,000 compounds, 1.2% hits | AID 588855, 2011; also: potency is read from the fitted curve at half-maximal effect; % is scaled to controls: 0 for no effect and ±100 for the full control effect; nearly all actives have a fitted effect of over 65% in size
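Inhibition of TGF-beta-driven CAGA-GFP reporter expression in HEPG2 cells is measured by cellular GFP fluorescence after 18 h stimulation with 500 pg/mL recombinant TGF-beta in 1% FBS medium at 37 degrees C.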
ATXN viability – Viability Counterscreen for Primary qHTS for Inhibitors of ATXN expression; S2 cells (HEK-293 line with an ATXN2-luciferase reporter) viability, CellTiter-Fluor protease fluorescence, 24 h; Potency, µM (series often up to 56.7 µM), actives largely listed as cytotoxic; 400,000 compounds, 0.49% hits; also: potency is read from the fitted curve at half-maximal effect; nearly all actives have a fitted effect of over 40% in size
TGFb confirm – qHTS for Inhibitors of TGF-b: Confirmation of Cherry Picks | shares compounds with TGFb inhibitor | Potency, µM (top dose mostly 46.1 µM), for the others: at the top dose activity, negative = inhibition, hits mostly inhibitors | 1,600 compounds, 63% hits | HepG2 CAGA-GFP TGF-b reporter, GFP fluorescence, 18 h; cells stimulated with TGF-beta, 500 pg/mL | AID 720534, 2013; also: potency is read from the fitted curve at half-maximal effect; % is scaled to controls: 0 for no effect and ±100 for the full control effect; nearly all actives have a fitted effect of over 65% in size
HepG2 tox-2 – qHTS for Inhibitors of TGF-b: Cytotox Counterscreen for Cherry Picks; shares compounds with TGFb inhibitor; HepG2 CAGA-GFP viability, ATP luminescence, 18 h; cells stimulated with TGF-beta, 500 pg/mL; Potency, µM (doses to about 46.1 µM), inactives show at the highest dose activity, negative = cytotoxicity, most hits filed as inhibitors; 1,600 compounds, 27% hits; AID 720535, 2013; also: potency is read from the fitted curve at half-maximal effect; % is scaled to controls: 0 for no effect and ±100 for the full control effect; nearly all actives have a fitted effect of over 70% in size
CCL64 TGFb inh – qHTS for Inhibitors of TGF-b: CCL64 Cells Orthogonal Assay for Cherry Picks. shares compounds with TGFb inhibitor. CCL64 CAGA-GFP reporter, TGF-b stimulated, GFP fluorescence, 18 h. Potency, µM (highest dose often 46.1 µM), inactives show at the top dose activity, negative = inhibition, most hits filed as inhibitors. 1,600 compounds, 41% hits. AID 720536, 2013; also: potency is read from the fitted curve at half-maximal effect; nearly all actives have a fitted effect of over 65% in size
TGFb COP inh – qHTS for Inhibitors of TGF-b: Hit Validation in HepG2 Cells using COP promoter. shares compounds with TGFb inhibitor. HepG2 COP-GFP TGF-b reporter, GFP fluorescence, 18 h; cells stimulated by added recombinant TGF-beta. Potency, µM (highest dose often 46.1 µM), for inactives: top-dose activity, negative = inhibition, usual class: inhibitors. 1,600 compounds, 3% hits; also: potency is read from the fitted curve at half-maximal effect; nearly all actives have a fitted effect of over 70% in size
* hit, by the source's call; i = inactive; ? = inconclusive; nt = no result shown. Unless noted, calls follow the shape of the dose curve; as a rule, active = well fitted curve in the direction sought with a large enough effect; inconclusive = small, poorly fitted or top-dose-only effect, or another doubt; inactive = no such curve, though single readings can be large; an effect the other way counts as inactive or inconclusive.

SMILES	ATXN2 expr inh	HepG2 tox-1	IL1B secr inh	TGFb inhibitor	ATXN viability	TGFb confirm	HepG2 tox-2	CCL64 TGFb inh	TGFb COP inh
CCN(C[C@H]1N[C@@](Cc2ccccc2)(C(=O)OC)[C@H]2C(=O)N(Cc3ccccc3)C(=O)[C@@H]12)C(=O)Nc1ccc(F)cc1	-18%	-6%	?	13µM*	?	23µM*	-17%	?	-2%
CCCCSc1nc(C)cc(SCC(=O)N/N=C/c2cccc(OC)c2O)n1	7.1µM*	-26%	136	7.9µM*	?	8.2µM*	?	12µM*	-1%
CCCN(CCC)Cc1c(C(=O)N/N=C/C(C)=C\c2ccco2)nnn1-c1nonc1N	?	-15%	-60*	7.9µM*	nt	5.2µM*	?	?	26%
COc1ccc(O)c(CN2CCC3(CCC(CNC(=O)C4CCCO4)O3)CC2)c1 (centres undefined)	nt	nt	nt	nt	i	nt	nt	nt	nt
CC(C)C(=O)N1CCN(c2ccc(NC(=O)c3ccc([N+](=O)[O-])o3)cc2Cl)CC1	?	-55%	-105*	7.9µM*	i	5.8µM*	21µM*	?	-7%
O=C(Oc1cccc2ccccc12)c1ccccc1	15%	-5%	-6	1%	i	nt	nt	nt	nt
Cc1ccc(COc2ccccc2-c2cc(C(=O)N/N=C/c3cccnc3)[nH]n2)cc1	?	-21%	3	11µM*	?	?	?	23µM*	19%
COc1ccc(OC)c(Nc2ncnc3sc(-c4ccccc4)cc23)c1	-18%	-28%	28	?	i	nt	nt	nt	nt
CN(Cc1ccccc1)c1ccc(/C=C/c2nc3ccccc3s2)cc1	nt	-85%	nt	?	nt	nt	nt	nt	nt
CNc1nc(Cl)nc2c1ncn2-c1ccccc1	0%	-38%	0	-12%	i	nt	nt	nt	nt
O=C1Cc2c([nH]c3ccc([N+](=O)[O-])cc23)-c2ccccc2N1	?	21%	-99*	0.5µM*	?	0.16µM*	0.29µM*	1.3µM*	-11%
CCn1c(=O)c2sccc2n2c(CCC(=O)Nc3ccc(C(C)C)cc3)nnc12	-22%	-2%	nt	-19%	i	nt	nt	nt	nt
COC(=O)c1cc(=O)n(Cc2ccc3c(c2)OCO3)c(=Nc2ccc(F)cc2)s1	-30%	-26%	-9	0%	i	nt	nt	nt	nt
COc1ccc(S(=O)(=O)Nc2ccccc2C(=O)Nc2nc(-c3ccc(F)cc3)cs2)cc1OC	?	-38%	?	7.1µM*	i	10µM*	?	8.2µM*	48%
O=C(Nc1ccc(OCC(=O)N2CCOCC2)cc1)c1ccccc1F	-6%	6%	19	-2%	i	nt	nt	nt	nt
CCc1ccc(NC(=O)C(CC)n2c(=O)c(-c3ccccc3NC(C)=O)nc3ccccc32)cc1 (centres undefined)	?	-35%	nt	?	?	nt	nt	nt	nt
O=C(c1ccc(Br)cc1)N(Cc1nc2ccccc2c(=O)[nH]1)C1CCCC1	-33%	-13%	?	11µM*	i	23µM*	-25%	-10%	19%
O=C(NCc1ccco1)c1nc2c(nnn2Cc2ccccc2Cl)c(=O)[nH]1	16µM*	-34%	3	2.8µM*	?	5.8µM*	?	8.2µM*	27%
O=C(CN1C(=O)COc2ccccc21)NCCc1ccc(Cl)cc1	nt	2%	nt	3%	nt	nt	nt	nt	nt
CCCSc1ncc(Cl)c(C(=O)N(Cc2ccc(N(C)C)cc2)C2CCS(=O)(=O)C2)n1 (centres undefined)	nt	-8%	nt	nt	nt	nt	nt	nt	nt
COc1ccccc1NC(=O)c1nc(S(=O)(=O)Cc2ccccc2)ncc1Cl	?	-40%	-102*	4.5µM*	?	2.9µM*	5.8µM*	2.1µM*	15µM*
C#CCN1C=CC(=O)[C@@H](OC(=O)Nc2ccccc2Br)[C@H]1c1ccccc1Br	-5%	-33%	-17	?	i	nt	nt	nt	nt
Cc1ccc2c(c1)c1c(c(=O)n(-c3cccc(Cl)c3)c(=O)n1C)n2C	13%	0%	nt	-1%	i	nt	nt	nt	nt
O=C(CSc1nnc(CCc2ccccc2)n1-c1ccc(Cl)cc1)NCc1ccccc1	3%	-10%	-7	11µM*	i	?	-23%	?	-3%
CCC(=O)NC(Nc1sc2c(c1C(=O)OC)CCC2)C(Cl)(Cl)Cl (centres undefined)	-17%	9%	11	11µM*	i	21µM*	-10%	?	-27%
COc1ccccc1CNC(=O)c1cn(C)c2ccc(S(=O)(=O)N(C)C3CCCCC3)cc2c1=O	-1%	-24%	nt	-1%	?	nt	nt	nt	nt
C/C(CCC12CC3CC(CC(C3)C1)C2)=N\NC(N)=S	?	-40%	-5	?	?	nt	nt	nt	nt
CC(=O)c1cccc(Nc2nc(-c3ccccc3)nc3ccccc23)c1	-9%	3%	-22	-4%	nt	nt	nt	nt	nt
Cc1cccc(Sc2c([N+](=O)[O-])ncn2C)c1	-1%	-27%	-20	12%	i	nt	nt	nt	nt
Cc1ccccc1CNC(=O)c1cccc(NC(=O)N2CCSc3ncccc32)c1	nt	-13%	nt	0%	nt	nt	nt	nt	nt
